Six compounds from PubChem BioAssay can be followed below.

The target in one test is Albumin (Bos taurus) (UniProt P02769). Put plainly: compounds binding labelled BSA control protein – biochemical, small-molecule microarray, Alexa647 label, 635/667 nm fluorescence, artefact control for SMM control protein annotation, profiling panel (AID 1118).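 Further: score merges 667 nm emission intensity and signal-to-noise per printed compound spot.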 To be noted: BSA-A647 binding, fluorescence 635 nm, higher = more signal.
Test [1] is described as follows: probe aXIP binding to arrayed compounds – biochemical, NeuroSMM set, 635/667 nm fluorescence, primary screen (AID 1119).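 Further: probe is the protein aXip251-270 applied at 1 µg/mL to compound-printed slides; binding of probe to printed compounds measured as 667 nm fluorescence plus signal to noise.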 The conditions noted are these: small-molecule microarray, higher = more signal, called active from +8 up or from −8 down.
Test [2] is described as follows: probe aNOTCH3 binding on compound microarray – biochemical, small-molecule microarray, 635/667 nm fluorescence, primary screen (AID 1120).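 Further: probe is a biotin-tagged antibody raised against NOTCH3 rather than NOTCH3 protein; score merges spot fluorescence near 667 nm with spot signal to noise.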 To be noted: higher = more signal.
Test [3] in a line: probe aNOTCH2 binding on compound microarray – biochemical, small-molecule microarray, 635/667 nm fluorescence, primary screen (AID 1121).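 Further: score merges feature fluorescence read at 667 nm with its signal to noise.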 The conditions noted are these: higher = more signal.
The target in test [4] is Carbonic anhydrase 2 (Homo sapiens) (UniProt P00918). Briefly: compounds binding carbonic anhydrase 2 – biochemical, small-molecule microarray, Alexa647-labelled CAII, profiling panel (AID 1122). The conditions noted are these: CAII-A647 binding fluorescence, higher = more signal.
The nature of test [5]: COS7 lysate on small-molecule microarray, probe aHis, 635 nm (AID 1123).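 Further: z-score combines 667nm fluorescence intensity with signal-to-noise per printed compound spot.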 To be noted: COS7 cell lysate, fluorescence, higher = more signal.
Test [6] can be described thus: probe aLAP1 signal on lysate-treated microarray – cell lysate, small-molecule microarray, COS7 lysate, primary screen (AID 1124).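 Further: lysate comes from COS7 cells expressing LAP1 and is applied at 0.3 µg/mL; score merges spot fluorescence near 667 nm with signal-to-noise over triplicate slides.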 The conditions noted are these: probe aLAP1, fluorescence, higher = more signal.
A further test relates to Sam68 (KHDRBS1). Briefly: compounds binding KHDRBS1 protein – biochemical, small-molecule microarray, 635 nm fluorescence, primary screen (AID 1125).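 Further: score merges 667 nm channel intensity with signal to noise over triplicate slides.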 The conditions noted are these: higher = more signal.
Test [7] deals with Chordin-like protein 2 (CHRDL2). Put plainly: compounds binding chordin-like 2 – biochemical, small-molecule microarray, 635 nm fluorescence, primary screen (AID 1126).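 Further: printed compound slides probed with Chrdl2 protein at 4 µg/mL for 1 h at 4 C; score merges 667 nm emission intensity with signal to noise over three replicate slides.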 The conditions noted are these: fluorescence 635 nm, higher = more signal.
Test [8] has as its target Concanavalin-A (Canavalia ensiformis) (UniProt P02866). Put plainly: compounds binding concanavalin A lectin – biochemical, small-molecule microarray, Alexa647 label, 635 nm, artefact control for SMM control protein annotation, primary screen (AID 1127).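 Further: z combines 667 nm emission intensity with signal-to-noise across three replicate slides.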 To be noted: ConA-A647 binding fluorescence, higher = more signal.
The nature of test [9]: compounds binding Alexa647 anti-His antibody – biochemical, small-molecule microarray, 635 nm fluorescence, artefact control for SMM control protein annotation, primary screen (AID 1128).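 Further: score merges feature fluorescence with signal-to-noise for each printed compound spot.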 The conditions noted are these: higher = more signal.
The test system of test [10] is Human papillomavirus type 1a E7 protein (residues 1-88). Put plainly: HPV1a E7 small-molecule binders, primary screen, biochemical, small-molecule microarray, residues 1-88, 635 nm (AID 1129). The conditions noted are these: small-molecule microarray binding, fluorescence 635 nm; higher = more signal.
Test [11] deals with Focal adhesion kinase 1 (Homo sapiens) (UniProt Q05397). Briefly: PTK2 protein binding on printed compound slides – biochemical, small-molecule microarray, 635/667 nm fluorescence, BSA, DTT, primary screen (AID 1130).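 Further: composite of spot emission at 667 nm and signal to noise over triplicate slides.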 The conditions noted are these: 635 nm fluorescence, higher = more signal.
Test [12] relates to Fibrinogen (Alexa647-labelled). Briefly: Alexa647-fibrinogen binding to printed small molecules – biochemical, small-molecule microarray, 635/667 nm fluorescence, artefact control for SMM control-protein annotation, profiling panel (AID 1131).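 Further: z-score merges 667 nm fluorescence with per-spot signal-to-noise over triplicate slides.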 To be noted: fibrinogen-A647 binding fluorescence, higher = more signal.
The target of test [13] is Follistatin (Homo sapiens) (UniProt P19883). Briefly: FST protein binding to printed compounds – biochemical, small-molecule microarray, 635/667 nm fluorescence, primary screen (AID 1132). The conditions noted are these: 635 nm fluorescence, higher = more signal.
Test [14] concerns the target Fibroblast growth factor 2 (Homo sapiens) (UniProt P09038). Briefly: basic fibroblast growth factor binding to printed compounds – biochemical, small-molecule microarray, 635/667 nm fluorescence, primary screen (AID 1133). To be noted: FGF2, fluorescence 635/667, higher = more signal.
A short description of test [15]: JC-1 mitochondrial potential readout, lung cancer cells – cell-based, A549, JC-1 fluorescence, basal, 24 h, 100 nL, profiling panel (AID 1138).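 Further: A549 lung adenocarcinoma cells under basal conditions with no added stimulus; test concentration not given here.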 To be noted: higher = more signal.
Another test relates to Lefty1. Put plainly: Lefty1 protein binding to printed compounds – biochemical, small-molecule microarray, 635/667 nm fluorescence, primary screen (AID 1139). To be noted: fluorescence 635/667, higher = more signal.
Test [16] relates to wheat germ agglutinin (Triticum aestivum), Alexa647-labelled. Put plainly: Alexa647-WGA lectin binding to printed small molecules – biochemical, small-molecule microarray, 635/667 nm fluorescence, artefact control for SMM control-protein annotation, profiling panel (AID 1140).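 Further: score merges 667 nm feature emission with signal to noise over triplicate slides.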 The conditions noted are these: WGA-A647 binding, 635 nm fluorescence, higher = more signal.
Test [17] addresses Luciferin 4-monooxygenase (Photinus pyralis) (UniProt P08659). Put plainly: inhibition of purified Photinus pyralis luciferase – biochemical, luminescence, purified enzyme, 2006 set, primary screen (AID 1141).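 Further: cell-free assay with purified firefly luciferase at 100 ng per well in PBS; test concentration not given here.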 The conditions noted are these: purified firefly luciferase, SteadyGlo luminescence, 30 min; higher = more signal, called active from +8 up or from −8 down.

Active and inactive are the calls of the source.

Sequence of Fibroblast growth factor 2 (Homo sapiens) (P09038 whole entry, looked up): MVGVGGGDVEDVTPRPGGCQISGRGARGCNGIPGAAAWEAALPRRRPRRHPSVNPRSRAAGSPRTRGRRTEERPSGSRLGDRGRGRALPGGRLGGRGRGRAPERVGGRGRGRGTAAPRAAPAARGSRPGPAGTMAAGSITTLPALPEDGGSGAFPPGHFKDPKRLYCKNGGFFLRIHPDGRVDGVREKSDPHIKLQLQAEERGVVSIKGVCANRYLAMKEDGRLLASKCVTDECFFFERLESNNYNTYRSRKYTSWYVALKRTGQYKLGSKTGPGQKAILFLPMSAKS
Sequence of Concanavalin-A (Canavalia ensiformis) (P02866 whole entry, looked up): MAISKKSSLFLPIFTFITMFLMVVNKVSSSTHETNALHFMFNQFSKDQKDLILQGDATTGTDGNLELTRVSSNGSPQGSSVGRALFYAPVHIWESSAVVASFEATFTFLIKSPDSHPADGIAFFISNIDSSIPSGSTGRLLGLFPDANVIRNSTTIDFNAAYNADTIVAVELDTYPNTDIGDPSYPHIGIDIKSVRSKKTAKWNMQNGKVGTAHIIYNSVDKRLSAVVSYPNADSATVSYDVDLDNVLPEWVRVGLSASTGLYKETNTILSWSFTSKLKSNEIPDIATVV
Sequence of Albumin (Bos taurus) (P02769 whole entry, looked up): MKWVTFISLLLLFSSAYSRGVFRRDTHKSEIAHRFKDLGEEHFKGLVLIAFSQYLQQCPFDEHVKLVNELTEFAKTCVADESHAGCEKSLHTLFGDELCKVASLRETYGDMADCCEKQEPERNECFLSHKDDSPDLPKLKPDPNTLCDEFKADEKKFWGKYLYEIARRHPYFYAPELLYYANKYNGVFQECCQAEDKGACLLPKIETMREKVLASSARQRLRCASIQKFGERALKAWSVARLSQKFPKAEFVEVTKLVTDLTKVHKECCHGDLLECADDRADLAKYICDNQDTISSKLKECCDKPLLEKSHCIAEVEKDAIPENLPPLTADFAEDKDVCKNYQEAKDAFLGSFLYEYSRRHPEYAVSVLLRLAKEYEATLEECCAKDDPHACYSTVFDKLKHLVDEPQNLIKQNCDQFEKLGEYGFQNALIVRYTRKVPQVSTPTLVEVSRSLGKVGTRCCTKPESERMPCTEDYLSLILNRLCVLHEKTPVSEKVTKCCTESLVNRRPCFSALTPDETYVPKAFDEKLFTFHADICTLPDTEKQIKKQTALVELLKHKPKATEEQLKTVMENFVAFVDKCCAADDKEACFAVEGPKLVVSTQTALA
Sequence of Luciferin 4-monooxygenase (Photinus pyralis) (P08659 whole entry, looked up): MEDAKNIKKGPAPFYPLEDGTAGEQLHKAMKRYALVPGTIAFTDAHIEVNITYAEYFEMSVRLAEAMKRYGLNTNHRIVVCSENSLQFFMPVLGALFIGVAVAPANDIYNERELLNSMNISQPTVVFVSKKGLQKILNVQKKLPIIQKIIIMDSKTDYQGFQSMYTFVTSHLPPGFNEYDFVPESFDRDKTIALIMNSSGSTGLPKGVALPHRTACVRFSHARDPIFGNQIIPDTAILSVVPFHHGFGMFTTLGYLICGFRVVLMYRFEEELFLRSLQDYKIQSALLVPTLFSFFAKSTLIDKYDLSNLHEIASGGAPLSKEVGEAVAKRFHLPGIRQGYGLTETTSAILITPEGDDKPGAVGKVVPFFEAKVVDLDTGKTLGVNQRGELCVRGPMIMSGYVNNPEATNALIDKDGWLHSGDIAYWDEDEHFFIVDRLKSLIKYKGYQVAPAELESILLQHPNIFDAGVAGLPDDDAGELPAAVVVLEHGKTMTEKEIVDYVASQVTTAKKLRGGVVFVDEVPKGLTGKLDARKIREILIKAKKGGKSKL
Sequence of Focal adhesion kinase 1 (Homo sapiens) (Q05397 whole entry, looked up): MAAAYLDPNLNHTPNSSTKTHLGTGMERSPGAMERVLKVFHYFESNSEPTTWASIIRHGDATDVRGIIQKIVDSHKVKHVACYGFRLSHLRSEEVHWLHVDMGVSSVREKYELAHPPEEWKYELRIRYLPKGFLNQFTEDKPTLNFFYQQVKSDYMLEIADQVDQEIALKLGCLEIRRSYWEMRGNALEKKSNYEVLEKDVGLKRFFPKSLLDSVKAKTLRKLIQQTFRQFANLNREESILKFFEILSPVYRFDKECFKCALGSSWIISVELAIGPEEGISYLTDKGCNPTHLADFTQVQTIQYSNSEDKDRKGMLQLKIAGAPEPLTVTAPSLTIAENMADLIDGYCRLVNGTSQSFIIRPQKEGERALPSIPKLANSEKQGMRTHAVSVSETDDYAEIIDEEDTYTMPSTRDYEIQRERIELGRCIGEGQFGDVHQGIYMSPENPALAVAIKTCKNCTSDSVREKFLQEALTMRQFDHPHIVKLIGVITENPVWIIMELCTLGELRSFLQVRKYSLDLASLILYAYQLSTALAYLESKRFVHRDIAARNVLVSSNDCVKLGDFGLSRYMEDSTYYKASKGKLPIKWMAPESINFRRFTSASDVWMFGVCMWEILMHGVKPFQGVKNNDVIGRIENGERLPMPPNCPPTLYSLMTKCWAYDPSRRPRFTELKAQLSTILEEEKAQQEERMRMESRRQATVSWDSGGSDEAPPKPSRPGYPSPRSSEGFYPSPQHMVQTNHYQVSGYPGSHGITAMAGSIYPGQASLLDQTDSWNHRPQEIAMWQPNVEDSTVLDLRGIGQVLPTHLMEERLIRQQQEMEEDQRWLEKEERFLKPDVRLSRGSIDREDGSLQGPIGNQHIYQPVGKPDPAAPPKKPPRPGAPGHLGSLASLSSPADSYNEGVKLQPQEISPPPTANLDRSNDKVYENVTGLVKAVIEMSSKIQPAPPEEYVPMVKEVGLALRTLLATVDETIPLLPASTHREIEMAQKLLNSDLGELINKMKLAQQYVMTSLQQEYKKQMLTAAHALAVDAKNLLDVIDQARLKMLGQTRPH
Sequence of Follistatin (Homo sapiens) (P19883 whole entry, looked up): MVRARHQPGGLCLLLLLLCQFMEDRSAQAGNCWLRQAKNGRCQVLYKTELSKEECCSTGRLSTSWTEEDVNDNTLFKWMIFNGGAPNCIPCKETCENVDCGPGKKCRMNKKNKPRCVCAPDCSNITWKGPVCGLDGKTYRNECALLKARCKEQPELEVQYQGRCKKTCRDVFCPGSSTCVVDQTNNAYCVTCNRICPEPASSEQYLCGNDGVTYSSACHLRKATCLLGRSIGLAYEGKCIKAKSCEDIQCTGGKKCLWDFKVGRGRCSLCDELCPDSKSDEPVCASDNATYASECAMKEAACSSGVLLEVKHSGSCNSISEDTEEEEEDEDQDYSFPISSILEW

For the compound `[N-]=[N+]=Nc1ccccc1C[C@@]1(C(=O)N2CCOCC2)N=C(c2ccc(OCCCO)cc2)O[C@@H]1c1ccccc1N=[N+]=[N-]`, the composite z-score in the test with Albumin (Bos taurus) is 0.873; in test [2], 0.121; in test [3], -0.0286; in test [4], 0.467; in test [5], 1.24; in test [6], 0.0649. In addition, the composite z-score with Sam68 (KHDRBS1) was 1.33; in test [7] it was -0.338; in test [8] it was 1.1; in test [9] it was 2.48; in [10], 1.19; in test [11] it was 1.41. The composite z-score in test [12] amounted to 0.886; in [13] it was 1.42; in test [14] it was 0.667; in the test with Lefty1, 0.0674; in [16], 1.22. In test [1], the composite Z-score is 0.997 (inactive). The values for the z-score in test [15] and in [17] were 2.03 and -3.69 (inactive), respectively.

`COc1ccc(CCNC(=O)[C@@]2(c3ccc([N+](=O)[O-])cc3)CC(=O)N(C(C)C)[C@@H]2c2ccc(CO)cc2)cc1`: the composite z-score in the test with Albumin (Bos taurus) was 0.0638; in test [2], -0.331; in test [3], -0.154; in [4], 0.748; in test [5] it was 0.462; in test [6] it was 0.451. For the same compound, the composite z-score in the test on Sam68 (KHDRBS1) is -0.549; in test [7], -2.5; in [8], -0.895; in test [9] it was -0.601; in [10] it was -0.622; in test [11] it was -0.637. The composite z-score in test [12] was -2.13; in test [13], -0.669; in test [14], -0.848; in the test on Lefty1, -2.2; in test [16], -0.81. Moreover, the composite Z-score in test [1] is 0.265 (inactive). Also, the results for the z-score in test [15] and in [17] were 0.774 and -0.939 (inactive), respectively.

As for `COc1cc2c(cc1OC)CN(C(=O)[C@H]1[C@@H]3C(=O)O[C@@H](c4ccccc4)[C@@H](c4ccccc4)N3[C@@H](c3ccccc3OCCO)[C@]13C(=O)Nc1ccc(C#CC4(O)CCCCCC4)cc13)CC2`, the composite z-score in the test with Albumin (Bos taurus) is 0.168; in test [2] it was -0.0043; in test [3] it was -0.0211; in test [4], 0.314; in test [5] it was 2.12; in test [6], 0.982. The composite z-score in the test with Sam68 (KHDRBS1) is 1.3; in test [7], 0.454; in test [8] it was 1.13; in [9], 2.85; in test [10], 1.21; in [11], -0.0047. Besides, the composite z-score in [12] was determined as 0.922; in test [13], 1.37; in test [14] it was 1.27; with Lefty1, 0.971; in test [16], 1.08. The composite Z-score in [1] was 0.267 (inactive). Besides, the z-score was -0.627 in test [15] and -1.02 (inactive) in [17].

With `CC(C)C[C@@H]1NC(=O)[C@H]2C[C@@H](C(=O)NCCCCCC[N+](C)(C)C)[C@@H](c3ccc(O)cc3)N2C1=O`, the composite z-score in the test with Albumin (Bos taurus) was 0.34; in test [2] it was -0.126; in [3] it was -0.164; in test [4], 0.717; in test [5] it was 0.439; in [6], 0.102. In addition, the composite z-score in the test with Sam68 (KHDRBS1) is -0.907; in [7], 0.362; in test [8] it was 0.452; in [9], 2.28; in test [10], -0.194; in test [11] it was -0.188. Besides, the composite z-score in [12] is -1.44; in test [13] it was 1.16; in test [14] it was 0.839; in the test with Lefty1, 0.467; in test [16], 0.952. Moreover, the composite Z-score in [1] was 0.448 (inactive). Further, the z-score in [15] was -0.603; in test [17], 0.779 (inactive).

Turning to `C=C(COC)C(=O)CC[C@H](OC(=O)c1ccccc1-c1ccccc1C(=O)O)c1cccc(OCCO)c1`, the composite z-score is -0.611 in the test with Albumin (Bos taurus); 0.123 in test [2]; -0.118 in [3]; 0.418 in test [4]; 4.78 in test [5]; 0.893 in [6]. Also, the composite z-score turned out to be 0.735 in the test on Sam68 (KHDRBS1); 1.43 in [7]; 0.893 in [8]; 2.49 in test [9]; 1.27 in test [10]; 0.403 in test [11]. Besides, the composite z-score in test [12] was -0.46; in test [13] it was 1.56; in [14] it was 2.11; in the test on Lefty1 it was 1.65; in test [16] it was -0.496. In addition, in test [1], the composite Z-score was 0.61 (inactive). In addition, the z-score in [15] is -1.02; in [17], -4.13 (inactive).

For the compound `CCCC[C@H]1OB(O)C[C@H]2C1=C(COC)C[C@H]1C(=O)N(Cc3ccccc3)C(=O)[C@H]12`, the composite z-score with Albumin (Bos taurus) was 0.11; in test [2], 0.0727; in [3], -0.182; in test [4] it was 0.606; in test [5], 0.0082; in [6], 0.102. The composite z-score with Sam68 (KHDRBS1) was 0.252; in [7] it was -0.0765; in [8], 0.106; in [9], -0.438; in [10], 0.422; in [11], 0.112. In addition, the composite z-score in test [12] amounted to 0.575; in test [13], 0.935; in test [14], 1.18; in the test on Lefty1, 0.499; in [16] it was 0.552. In [1], the composite Z-score is -0.328 (inactive). Further, the z-score in test [15] was 1.03; in test [17], -1.22 (inactive).
